Experimental data as given in PubChem BioAssay (EPA / NIEHS).
The source made the active and inactive calls. How the source made its calls: active means hit-call score of the fitted dose curve at least 0.9, where 1 is the maximum; inactive means score below 0.9.

What was measured:
Settings in all cases: mRNA level, 48 h; actives raise or lower the signal
[1] = read-out: Keratin 19 (KRT19), KRT19 (gene 3880); test: LTEA_HepaRG_KRT19: Life Technologies and Expression Analysis (LTEA) Assay for Keratin 19 (KRT19) using HepaRG (AID 2283512)
Outline: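 KRT19 transcript levels, measured by Fluidigm qRT-PCR against three housekeeping genes, are fitted for gain or loss of signal relative to DMSO. Human HepaRG cells receive test chemicals (top 100 uM, half-log steps, 0.5% DMSO) for 48 hours.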

[2] = read-out: JUN Transcription Factor, JUN (gene 3725); test: LTEA_HepaRG_JUN: Life Technologies and Expression Analysis (LTEA) Assay for JUN Transcription Factor using HepaRG (AID 2283513)
Outline: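 Differentiated HepaRG cells were exposed to chemicals for 48 h in serum-free induction medium, 8 concentrations from 100 uM in half-log steps, 0.5% DMSO vehicle, in duplicate. JUN mRNA was quantified by TaqMan qRT-PCR, normalized to ACTB, GAPDH, POLR2A.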

[3] = read-out: Lipase C (LIPC), LIPC (gene 3990); test: LTEA_HepaRG_LIPC: Life Technologies and Expression Analysis (LTEA) Assay for Lipase C (LIPC) using HepaRG (AID 2283514)
Outline: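 Read-out is LIPC transcript level by TaqMan qRT-PCR, normalized to three housekeeping genes, after 48 h chemical treatment of human HepaRG liver cells. Curves span eight concentrations topping at 100 uM; activity in either direction scored relative to 0.5% DMSO.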

[4] = read-out: Lipoprotein lipase (LPL), LPL (gene 4023); test: LTEA_HepaRG_LPL: Life Technologies and Expression Analysis (LTEA) Assay for Lipoprotein lipase (LPL) using HepaRG (AID 2283515)
Outline: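 Read-out is LPL transcript level by qRT-PCR, normalized to three housekeeping genes and fitted bidirectionally against the DMSO control. Human HepaRG cells received chemicals for 48 h at up to 100 uM.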

[5] = read-out: MicroRNA 122 (MIR122), gene 406906; test: LTEA_HepaRG_MIR122: Life Technologies and Expression Analysis (LTEA) Assay for MicroRNA 122 (MIR122) using HepaRG (AID 2283516); further: the transcript read is the microRNA miR-122
Outline: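 Differentiated human HepaRG cells were exposed 48 h in serum-free induction medium to eight half-log concentrations (top 100 uM, 0.5% DMSO). Transcript level was measured by TaqMan qRT-PCR, normalized to ACTB, GAPDH and POLR2A, and fitted bidirectionally versus DMSO.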

[6] = read-out: matrix metalloproteinase-10 (MMP10), MMP10 (gene 4319); test: LTEA_HepaRG_MMP10: Life Technologies and Expression Analysis (LTEA) Assay for matrix metalloproteinase-10 (MMP10) using HepaRG (AID 2283517)
Outline: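 Gain or loss of MMP10 mRNA is fitted relative to the 0.5% DMSO vehicle. The human hepatic line HepaRG receives a 48-hour serum-free exposure, in duplicate, with a maximum concentration of 100 uM.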

MYC, MYC (gene 4609) = test: LTEA_HepaRG_MYC: Life Technologies and Expression Analysis (LTEA) Assay for MYC using HepaRG (AID 2283518)
Outline: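 HepaRG, ~100,000 cells/well, collagen I; 48 h plating; serum-free induction medium; 48 h dosing, duplicate, 100 uM top, half-log, 0.5% DMSO; total RNA → qRT-PCR MYC; gain/loss fit vs DMSO.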

[7] = read-out: matrix metalloproteinase-3 (MMP3), MMP3 (gene 4314); test: LTEA_HepaRG_MMP3: Life Technologies and Expression Analysis (LTEA) Assay for matrix metalloproteinase-3 (MMP3) using HepaRG (AID 2283519)
Outline: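 HepaRG, human; 48 h dosing, 8 conc. (max 100 uM, half-log), duplicate, 0.5% DMSO. Readout: MMP3 transcript by Fluidigm TaqMan qRT-PCR, ACTB/GAPDH/POLR2A-normalised. Gain or loss fitted vs DMSO.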

[8] = read-out: Paternally Expressed 10 (PEG10), PEG10 (gene 23089); test: LTEA_HepaRG_PEG10: Life Technologies and Expression Analysis (LTEA) Assay for Paternally Expressed 10 (PEG10) using HepaRG (AID 2283520)
Outline: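 Differentiated HepaRG cells, plated 48 h then switched to serum-free induction medium, were exposed in duplicate for 48 h to eight half-log concentrations topping at 100 uM in 0.5% DMSO. PEG10 mRNA was quantified by TaqMan qRT-PCR, normalised to ACTB, GAPDH and POLR2A.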

[9] = read-out: Nuclear factor NF-kappa-B p105 subunit (Homo sapiens) (UniProt P19838); test: LTEA_HepaRG_NFKB1: Life Technologies and Expression Analysis (LTEA) Assay for Nuclear Factor Kappa B Subunit 1 (NFKB1) using HepaRG (AID 2283521)
Outline: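 Differentiated human HepaRG cells in serum-free induction medium with 0.5% DMSO were exposed for 48 h to eight half-log concentrations, top 100 uM, in duplicate. NFKB1 mRNA measured by Fluidigm TaqMan qRT-PCR, normalised to ACTB, GAPDH and POLR2A; bidirectional fit versus DMSO.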

[10] = read-out: Protein phosphatase 2A (PPP2R4), PTPA (gene 5524); test: LTEA_HepaRG_PPP2R4: Life Technologies and Expression Analysis (LTEA) Assay for Protein phosphatase 2A (PPP2R4) using HepaRG (AID 2283522)
Outline: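 Differentiated HepaRG cells in serum-free induction medium were exposed in duplicate for 48 h to eight concentrations, top 100 uM with half-log dilutions, in 0.5% DMSO. PPP2R4 mRNA was quantified by TaqMan qRT-PCR, normalized to ACTB, GAPDH and POLR2A.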

[11] = read-out: Phosphatase and tensin (PTEN), PTEN (gene 5728); test: LTEA_HepaRG_PTEN: Life Technologies and Expression Analysis (LTEA) Assay for Phosphatase and tensin (PTEN) using HepaRG (AID 2283523)
Outline: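 Read-out is PTEN transcript level by multiplexed TaqMan qRT-PCR after 48 h chemical treatment of human HepaRG cultures in serum-free induction medium. Concentrations spanned 100 uM downward in half-log steps, 0.5% DMSO throughout; activity fitted in both directions against vehicle.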

[12] = read-out: solute carrier (SLC22A1), SLC22A1 (gene 6580); test: LTEA_HepaRG_SLC22A1: Life Technologies and Expression Analysis (LTEA) Assay for solute carrier (SLC22A1) using HepaRG (AID 2283524)
Outline: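 HepaRG (human liver line), 48 h dosing in serum-free induction medium; 8 conc., half-log down from 100 uM, 0.5% DMSO vehicle, duplicates. Endpoint: SLC22A1 mRNA, qRT-PCR, housekeeping-normalized; gain/loss fit vs DMSO.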

[13] = read-out: Pyruvate Dehydrogenase Kinase 4 (PDK4), PDK4 (gene 5166); test: LTEA_HepaRG_PDK4: Life Technologies and Expression Analysis (LTEA) Assay for Pyruvate Dehydrogenase Kinase 4 (PDK4) using HepaRG (AID 2283525)
Outline: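 In this multiplexed human HepaRG expression assay, cells are treated 48 h with test chemicals across an eight-point range starting at 100 uM. PDK4 mRNA changes, normalized to ACTB/GAPDH/POLR2A, are fitted in both directions relative to vehicle.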

[14] = read-out: NAD(P)H dehydrogenase [quinone] 1 (NQO1), NQO1 (gene 1728); test: LTEA_HepaRG_NQO1: Life Technologies and Expression Analysis (LTEA) Assay for NAD(P)H dehydrogenase [quinone] 1 (NQO1) using HepaRG (AID 2283526)
Outline: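 Differentiated HepaRG cells, plated 48 h and then switched to serum-free induction medium, were exposed in duplicate for 48 h to 8-point half-log concentrations up to 100 uM in 0.5% DMSO. mRNA measured by qRT-PCR, normalized to ACTB, GAPDH, POLR2A; bidirectional fit versus DMSO.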

[15] = read-out: Nuclear factor erythroid 2-related factor 2 (Homo sapiens) (UniProt Q16236); test: LTEA_HepaRG_NFE2L2: Life Technologies and Expression Analysis (LTEA) Assay for Nuclear factor erythroid 2-related factor 2 (NFE2L2) Transcription Factor using HepaRG (AID 2283527);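 further: TaqMan qRT-PCR transcript level normalised to ACTB GAPDH and POLR2A housekeeping genes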
Outline: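 Transcript level of NFE2L2 is the read-out, measured by microfluidic TaqMan qRT-PCR and normalized to three housekeeping genes. Human HepaRG cultures received test chemical for 48 h at up to 100 uM in half-log steps. Gain or loss of signal is fitted relative to 0.5% DMSO.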

[16] = read-out: succinate dehydrogenase complex iron sulfur subunit B (SDHB), SDHB (gene 6390); test: LTEA_HepaRG_SDHB: Life Technologies and Expression Analysis (LTEA) Assay for succinate dehydrogenase complex iron sulfur subunit B (SDHB) using HepaRG (AID 2283528)
Outline: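 HepaRG cells (~100,000/well, plated 48 h) exposed in duplicate for 48 h in serum-free induction medium to 8-point half-log series from 100 uM in 0.5% DMSO; mRNA by qRT-PCR normalised to ACTB, GAPDH, POLR2A; bidirectional fit versus DMSO.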

[17] = read-out: Signal transducer and activator of transcription 3 (Homo sapiens) (UniProt P40763); test: LTEA_HepaRG_STAT3: Life Technologies and Expression Analysis (LTEA) Assay for Signal transducer and activator of transcription (STAT3) using HepaRG (AID 2283529)
Outline: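 Read-out is STAT3 mRNA level by qRT-PCR, normalized to three housekeeping genes, in human HepaRG liver cells treated for 48 h. Concentrations ran from 100 uM downward in half-log steps; curves were fitted for gain or loss relative to 0.5% DMSO.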

[18] = read-out: solute carrier (SLCO1B1), SLCO1B1 (gene 10599); test: LTEA_HepaRG_SLCO1B1: Life Technologies and Expression Analysis (LTEA) Assay for solute carrier (SLCO1B1) using HepaRG (AID 2283530)
Outline: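 HepaRG, serum-free induction medium, 48 h dosing, 8-pt half-log from 100 uM, 0.5% DMSO vehicle, duplicates. Readout: SLCO1B1 mRNA, qRT-PCR, ACTB/GAPDH/POLR2A normalization; up or down fit vs DMSO.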

[19] = read-out: sulfotransferase 2A1 (SULT2A1), SULT2A1 (gene 6822); test: LTEA_HepaRG_SULT2A1: Life Technologies and Expression Analysis (LTEA) Assay for sulfotransferase 2A1 (SULT2A1) using HepaRG (AID 2283531)
Outline: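 Transcript levels of SULT2A1, quantified by qRT-PCR and normalized to three housekeeping genes, serve as the readout. Human HepaRG cultures receive test chemicals for 48 h at up to 100 uM in half-log steps, with 0.5% DMSO vehicle.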

Measured: outcome

Chain of Signal transducer and activator of transcription 3 (Homo sapiens) (P40763 whole entry, looked up): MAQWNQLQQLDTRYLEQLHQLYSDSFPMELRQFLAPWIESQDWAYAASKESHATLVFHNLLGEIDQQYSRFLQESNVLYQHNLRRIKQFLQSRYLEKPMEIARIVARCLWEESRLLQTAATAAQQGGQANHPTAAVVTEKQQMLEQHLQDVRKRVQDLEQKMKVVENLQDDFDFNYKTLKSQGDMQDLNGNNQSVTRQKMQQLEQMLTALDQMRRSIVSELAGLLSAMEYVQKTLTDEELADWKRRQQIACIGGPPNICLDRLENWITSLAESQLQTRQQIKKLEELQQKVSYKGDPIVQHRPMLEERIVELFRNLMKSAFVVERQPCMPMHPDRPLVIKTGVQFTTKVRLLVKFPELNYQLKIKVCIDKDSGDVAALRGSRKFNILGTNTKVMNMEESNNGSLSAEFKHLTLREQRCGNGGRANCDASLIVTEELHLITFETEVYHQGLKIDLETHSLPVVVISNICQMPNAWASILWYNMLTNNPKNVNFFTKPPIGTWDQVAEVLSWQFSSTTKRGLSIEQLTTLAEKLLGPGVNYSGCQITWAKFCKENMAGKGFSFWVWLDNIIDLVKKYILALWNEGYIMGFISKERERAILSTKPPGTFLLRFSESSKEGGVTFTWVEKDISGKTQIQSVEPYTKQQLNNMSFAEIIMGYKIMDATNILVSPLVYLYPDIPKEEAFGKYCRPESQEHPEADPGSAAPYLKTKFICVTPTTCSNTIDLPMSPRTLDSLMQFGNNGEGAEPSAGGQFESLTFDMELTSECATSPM
Chain of Nuclear factor NF-kappa-B p105 subunit (Homo sapiens) (P19838 whole entry, looked up): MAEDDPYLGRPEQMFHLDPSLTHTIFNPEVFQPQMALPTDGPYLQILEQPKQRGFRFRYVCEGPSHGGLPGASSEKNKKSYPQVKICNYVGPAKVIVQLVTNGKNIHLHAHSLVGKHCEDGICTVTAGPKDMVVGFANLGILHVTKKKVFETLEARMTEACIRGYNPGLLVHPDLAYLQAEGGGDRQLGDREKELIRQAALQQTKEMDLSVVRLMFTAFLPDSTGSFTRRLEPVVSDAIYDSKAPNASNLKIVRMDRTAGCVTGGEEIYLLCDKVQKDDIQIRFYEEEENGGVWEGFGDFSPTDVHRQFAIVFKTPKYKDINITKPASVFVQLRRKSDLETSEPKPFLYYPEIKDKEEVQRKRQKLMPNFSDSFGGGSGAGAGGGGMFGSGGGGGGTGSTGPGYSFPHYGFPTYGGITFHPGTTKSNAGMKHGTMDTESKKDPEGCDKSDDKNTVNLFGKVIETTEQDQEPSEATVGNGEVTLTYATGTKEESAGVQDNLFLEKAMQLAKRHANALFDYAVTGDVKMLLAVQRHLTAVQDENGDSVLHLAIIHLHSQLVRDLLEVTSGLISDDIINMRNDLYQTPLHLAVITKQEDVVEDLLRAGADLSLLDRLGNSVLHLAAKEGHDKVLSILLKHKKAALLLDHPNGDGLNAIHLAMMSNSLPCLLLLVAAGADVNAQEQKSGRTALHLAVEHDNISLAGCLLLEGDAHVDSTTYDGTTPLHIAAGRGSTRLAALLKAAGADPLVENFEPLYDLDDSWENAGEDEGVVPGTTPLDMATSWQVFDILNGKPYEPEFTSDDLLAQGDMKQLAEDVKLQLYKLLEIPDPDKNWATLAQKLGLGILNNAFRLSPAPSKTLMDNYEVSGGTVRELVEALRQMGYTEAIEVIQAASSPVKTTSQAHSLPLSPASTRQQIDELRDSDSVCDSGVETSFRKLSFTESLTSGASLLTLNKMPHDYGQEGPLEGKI
Chain of Nuclear factor erythroid 2-related factor 2 (Homo sapiens) (Q16236 whole entry, looked up): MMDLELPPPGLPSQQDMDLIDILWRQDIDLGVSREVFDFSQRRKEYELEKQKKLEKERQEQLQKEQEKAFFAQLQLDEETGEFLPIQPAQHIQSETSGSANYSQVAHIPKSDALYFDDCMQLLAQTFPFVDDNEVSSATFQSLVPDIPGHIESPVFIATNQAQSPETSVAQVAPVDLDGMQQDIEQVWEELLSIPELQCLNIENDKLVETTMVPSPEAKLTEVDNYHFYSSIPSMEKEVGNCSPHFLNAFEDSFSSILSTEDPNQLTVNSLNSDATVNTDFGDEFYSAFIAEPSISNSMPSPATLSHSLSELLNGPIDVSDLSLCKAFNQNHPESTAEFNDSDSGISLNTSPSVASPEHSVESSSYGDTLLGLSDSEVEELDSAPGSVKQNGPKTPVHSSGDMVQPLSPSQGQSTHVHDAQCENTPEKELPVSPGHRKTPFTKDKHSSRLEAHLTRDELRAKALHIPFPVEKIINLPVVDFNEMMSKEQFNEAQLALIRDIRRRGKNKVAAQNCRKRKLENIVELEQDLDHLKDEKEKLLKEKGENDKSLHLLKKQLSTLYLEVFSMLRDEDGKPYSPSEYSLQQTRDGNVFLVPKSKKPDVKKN

O=C(O)c1ccc([N+](=O)[O-])cc1
inactive: all assays above
